ARNT TACC3 PPI: ARNT/TACC3 interaction disruption; AlphaScreen His-ARNT PAS-B/GST-TACC3 binding, luminescence; TACC3 fragment carries E629A point mutation; inhibition, % at 9.99 µM; actives 0.66% (n = 390,000);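 active means mean inhibition of replicates at least 50% and at least half of replicates each reaching 50%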;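 further: 0% = complete ARNT plus TACC3 wells and 100% = ARNT alone without TACC3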
NadD inh: inhibitors of Staphylococcus aureus NadD. purified NadD enzyme, colorimetric absorbance read-out. inhibition, % at 20 µM. actives 0.78% (n = 360,000). AID 602399; in the data active means inhibition above about 26%
DAGLB inh: blocks human DAGLB lipase activity; inhibition, % at 5.17 µM; Q8NCG7; HEK293T DAGLB membrane lysate, EnzChek fluorogenic substrate; actives 0.059% (n = 340,000); in the data active means inhibition above about 34%;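 further: 0% = enzyme with vehicle and 100% = wells lacking enzyme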
Neddyl block: inhibitors of human cullin neddylation | AID 651699 | P61081+Q13564 | TR-FRET cullin neddylation, biochemical | inhibition, % at 25 µM | actives 0.58% (n = 360,000); in the data active means inhibition above about 36%
HGIII-sPLA2 inh: Blocks human group III sPLA2 activity | AID 743126 | actives 0.56% (n = 370,000) | QFRET BODIPY PC-A2 liposome hydrolysis, fluorescence | Q9NZ20 | inhibition, % at 12.2 µM;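 active means inhibition above mean plus 3 SD of compounds lying within the high and low control bounds, cut at about 19% in these data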;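 further: 0% = median of test compound wells and 100% = no enzyme DMSO wells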
Target sequence (Q9NZ20 whole entry, looked up): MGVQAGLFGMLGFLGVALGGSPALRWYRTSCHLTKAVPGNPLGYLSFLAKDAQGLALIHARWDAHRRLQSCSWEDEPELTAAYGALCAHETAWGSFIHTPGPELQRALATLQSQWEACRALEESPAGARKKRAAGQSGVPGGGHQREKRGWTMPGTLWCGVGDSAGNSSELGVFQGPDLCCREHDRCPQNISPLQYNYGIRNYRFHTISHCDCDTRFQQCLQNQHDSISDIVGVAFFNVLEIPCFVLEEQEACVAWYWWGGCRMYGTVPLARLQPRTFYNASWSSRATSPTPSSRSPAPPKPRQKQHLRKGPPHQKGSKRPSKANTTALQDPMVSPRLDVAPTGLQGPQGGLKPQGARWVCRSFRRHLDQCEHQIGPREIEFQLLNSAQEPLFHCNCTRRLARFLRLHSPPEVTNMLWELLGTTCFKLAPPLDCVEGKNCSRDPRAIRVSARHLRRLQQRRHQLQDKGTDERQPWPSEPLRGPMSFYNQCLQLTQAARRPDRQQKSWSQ
ARNT Alpha ctr-1: counter-screen for ARNT/TACC3 inhibitors: AlphaScreen artifacts; AC50, µM (top dose mostly 68 µM), for the others: top-dose activity change, negative = signal decrease; actives 50% (n = 1,200); His-ARNT PASB-GST AlphaScreen artifact counter-screen, luminescence; shares compounds with ARNT TACC3 PPI;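 active means every separate test run was called active for a drop in luminescence, with AC50 within twice the top valid dose, actives reach about 71 µM in these data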
ARNT Alpha ctr-2: produces AlphaScreen artifacts in ARNT-TACC3 counter-screen; shares compounds with ARNT TACC3 PPI; Dual-tagged His-ARNT PASB-GST AlphaScreen artifact counter-screen; AC50, µM; actives 70% (n = 45); AID 720564;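 active means luminescence drop, with half-maximal potency fitted within twice the sample's top valid dose, cut at about 70 µM in these data; inactive means the rest, including signal moving the wrong way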
An asterisk follows results filed as active; i = inactive; / = no result shown; + = active, no number; [ ] = another dose, or the depositor's remark. A selection: hits, their analogues and other compounds. The true share with any hit is near 2%.

SMILES	ARNT TACC3 PPI	NadD inh	DAGLB inh	Neddyl block	HGIII-sPLA2 inh	ARNT Alpha ctr-1	others
O=C(N/N=C1\CCSc2ccc(F)cc21)c1cccnc1	11	-1	0	3	7	/
Cc1[nH]n2c(=O)c3c(nc2c1-c1ccccc1)CCC3	59*	7	-1	36	3	-1%
COc1ccc(Nc2cc3n(c(=O)n2)CCc2cc(OC)c(OC)cc2-3)cc1	63*	2	-2	47*	6	-29%
CCOc1ccc(/C=N/Nc2ccccn2)cc1OC	10	-4	2	-11	-11	/
Cc1ccc(CNC(=S)N2CCOCC2)cc1	2	-7	-1	2	6	/
CC(Oc1ccc(F)cc1)C(=O)Nc1nc(-c2ccccn2)cs1 (configuration not stated)	63*	-1	-1	13	-1	66µM*
COc1ccc(-c2cnc3c(c2)C(=O)N([C@@H](C)CO)C[C@@H](C)[C@@H](CN(C)Cc2cccnc2)O3)cc1	85*	/	/	/	/	-5%[38 µM]
O=C(O)c1ccc(Br)c(S(=O)(=O)N2CCCC2)c1	60*	-1	1	-7	2	10%
NC(=S)NN=Cc1nccc2c(C(F)(F)F)cccc12	/	-1	4	8	11	/
COc1ccc(/C=C2\CCCC3C2=NN(C(=O)CSc2n[nH]c(N)n2)C3c2ccc(OC)cc2)cc1 (configuration not stated)	1	17	2	46*	-10	/
CCCc1cc(=O)oc2c(C)c(OC3CCCCC3=O)ccc12 (configuration not stated)	-12	-6	-2	35	8	/
COc1cccc(/C=N/NC(=O)c2ccc3nc[nH]c3c2)c1O	63*	0	2	-5	-16	-20%
O=C(N[C@@H]1CC[C@H](CCNS(=O)(=O)Cc2ccccc2)O[C@H]1CO)c1cnccn1	2	/	/	/	/	/
CC1CCN(S(=O)(=O)c2ccc(C(=O)Nc3nnc(-c4ccccn4)o3)cc2)CC1	42	16	3	4	0	/	ARNT Alpha ctr-2=>136
CCOc1ccc2[nH]c3c(NCCOC)ncnc3c2c1	4	-6	-3	/	-4	/
COc1ccc(-n2ncc3c(NCc4ccco4)ncnc32)cc1	-3	2	0	36	-13	/
C[C@H](O)C#Cc1ccc([C@H]2[C@@H](CO)N3CCCCN(CC4CCOCC4)C[C@@H]23)cc1	-9	/	/	/	/	/
CNC[C@@H]1OCCCC[C@@H](C)Oc2ccc(NC(=O)c3ccncc3)cc2C(=O)N([C@H](C)CO)C[C@H]1C	-4	/	/	/	/	/
CCOc1ccc(Cl)cc1C(c1c(C)[nH][nH]c1=O)c1c(C)[nH][nH]c1=O	+	-2	1	5	-50	4%
O=C(N[C@@H]1CC[C@H](CCNC(=O)C2CCC2)O[C@@H]1CO)c1ccccn1	-9	/	/	/	/	/
COc1ccc(C(=O)NNC(=S)NC(=O)c2ccc(F)cc2)cc1Br	/	4	/	-9	0	/
O=C(N[C@H]1CC[C@@H](CCn2cc(-c3ccccn3)nn2)O[C@@H]1CO)c1ccccc1	77*	/	/	/	/	41µM*
O=C(N[C@@H]1CC[C@@H](CCn2cc(-c3ccccn3)nn2)O[C@H]1CO)c1ccccc1	74*	/	/	/	/	41µM*
COC(Cc1nnc(SC)n1-c1ccc(Cl)cc1)OC	-4	4	-2	5	-6	/
COc1cc(/C=N/NC(=O)c2cc3ccccc3cc2O)ccc1OCCN1CCCCC1	12	24	1	19	-7	/
SMILES	ARNT TACC3 PPI	NadD inh	DAGLB inh	Neddyl block	HGIII-sPLA2 inh	ARNT Alpha ctr-1	others
O=C(Nc1ccccc1C(F)(F)F)c1ncn[nH]1	59*	-4	2	-1	-11	-28%
C[C@H]1CN([C@@H](C)CO)C(=O)Cc2cc(NC(=O)Nc3cccc4ccccc34)ccc2O[C@H]1CN(C)CC1CCCCC1	52*	/	/	/	/	-31%[42 µM]
O=C(Nc1nc(-c2ccncc2)cs1)c1ccco1	7	16	-1	2	4	/	ARNT Alpha ctr-2=i
CCCCC[n+]1ccn(-c2nc3ccccc3nc2[N-]S(=O)(=O)c2ccccc2)c1	22	-3	0	32	-3	/
O=C(c1ccc2c(c1)OCO2)N1CC[C@@H]2[C@H]1c1cc(-c3ccc(F)cc3)ccc1N[C@@H]2CO	-12	/	/	/	/	/
C[C@@H]1CCCCO[C@H](CN(C)S(=O)(=O)c2cccs2)[C@H](C)CN([C@@H](C)CO)C(=O)c2cc(NC(=O)C3CCCCC3)ccc2O1	-1	/	/	/	/	/
O=C(NCCCNCCCNC(=O)c1ccc(/C=N/O)nc1)c1ccc(/C=N/O)nc1	56*	-8	3	-10	-7	66µM*
COc1ccc(NC(=O)Nc2ccc3c(c2)CC(=O)N([C@@H](C)CO)C[C@@H](C)[C@H](CN(C)Cc2ccc(Oc4ccccc4)cc2)O3)cc1	58*	/	/	/	/	20µM*
CO[C@@H]1CN(C)C(=O)c2ccc(NC(=O)C3CCOCC3)cc2OC[C@@H](C)N(C(=O)c2ccccc2)C[C@H]1C	0	/	/	/	/	/
N#Cc1ccc(C(=O)Nc2nnc(-c3ccccn3)o2)cc1	54*	4	0	6	0	-22%
O=C(NCc1ccccn1)c1c(-c2ccccc2)sc2ccccc12	59*	-2	-3	-75	-4	-17%
O=C(Nc1ccc(Br)cn1)c1cccc(C(=O)Nc2ccc(Br)cn2)c1	+	4	-1	-35	5	-1%
N/C(=N\NS(=O)(=O)c1cc(C(F)(F)F)cc(C(F)(F)F)c1)c1ccccn1	57*	-5	0	30	9	-5%
COc1ccccc1C#Cc1ccc([C@@H]2[C@@H](CO)N3CCCCN(C(=O)C4CC4)C[C@@H]23)cc1	-8	/	/	/	/	/
COCC(=O)N1C[C@@H](C)[C@H](OC)CN(C)C(=O)c2cc(NC(=O)c3ccc(OC)cc3)ccc2OC[C@@H]1C	-15	/	/	/	/	/
O=C(COC(=O)CNC(=O)c1ccccc1)Nc1nnc(-c2ccccc2)o1	36	10	5	2	7	/
COc1ccc(-c2cnc3c(c2)C(=O)N([C@H](C)CO)C[C@H](C)[C@H](CN(C)Cc2cccnc2)O3)cc1	104*	/	/	/	/	4%[42 µM]
